Drawing on PubChem BioAssay (EPA / NIEHS), this text covers outcome for 15 compounds.

The structures appear in SMILES notation. Inconclusive results are not listed. The source made the active and inactive calls. The calls were made as follows: active = hit-call score of the fitted dose curve at least 0.9, where 1 is the maximum; inconclusive = response in the unintended direction; inactive = score below 0.9.

One test can be described thus: ATG_M_61_XSP1: Attagene TRANS-FACTORIAL Multi-Species (XSP1) HepG2 Assay for M61 Transcription Factor (Internal Marker) (AID 2283797). The gist of the method: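 Background-control readout: reporter transcripts measured by RT-PCR and capillary electrophoresis 24 h after dosing transiently transfected HepG2 multi-reporter cells, with 3 nM 6-alpha-fluorotestosterone present. Fitted in the positive direction relative to DMSO.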
Regarding `COC(=O)N(OC)c1ccccc1COc1ccn(-c2ccc(Cl)cc2)n1`, the call was inactive. Turning to `CC(C)(C)c1ccc(CSc2cnn(C(C)(C)C)c(=O)c2Cl)cc1`, the call was inactive. For the compound `CON(C)C(=O)Nc1ccc(Cl)c(Cl)c1`, the call was inactive. The same measure, in the same setting: next, `CC(C)Oc1cc(-n2nc(C(C)(C)C)oc2=O)c(Cl)cc1Cl`: “inactive”. Consider `CO/C=C(/C(=O)OC)c1ccccc1Oc1cc(Oc2ccccc2C#N)ncn1`, for which the call was inactive. Same read-out and setting: next, `COc1ccc(C(c2ccc(OC)cc2)C(Cl)(Cl)Cl)cc1`: “inactive”; `COP(=S)(OC)Oc1nc(Cl)c(Cl)cc1Cl`: “inactive”; `CCCN(CCC)c1c([N+](=O)[O-])cc(S(N)(=O)=O)cc1[N+](=O)[O-]`: “inactive”. Regarding `CCOP(=S)(OCC)SCn1c(=O)oc2cc(Cl)ccc21`, the compound was classed as inactive. Consider `C=CC1(C)OC(=O)N(c2cc(Cl)cc(Cl)c2)C1=O` (stereo not given), for which the outcome was inactive. Regarding `C#CCOS(=O)OC1CCCCC1Oc1ccc(C(C)(C)C)cc1` (stereo not given), the outcome was inactive. Take `CCCCC(CC)COC(=O)c1ccccc1C(=O)OCC(CC)CCCC` (stereo not given): the compound was classed as inactive. Consider `CCCCNC(=O)OCC#CI`, for which the call was inactive.

The nature of the next test: ATG_M_19_XSP1: Attagene TRANS-FACTORIAL Multi-Species (XSP1) HepG2 Assay for M19 Transcription Factor (Internal Marker) (AID 2283798). In short, it runs like this:
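Readout is reporter mRNA induction quantified via RT-PCR, 6-FAM labeling, HpaI digestion and capillary electrophoresis, fitted in the positive direction versus DMSO baseline. Transfected HepG2 cells exposed 24 h, medium including 3 nM 6-alpha-fluorotestosterone.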
Consider `CCCCOC(=O)c1ccccc1C(=O)OCCCC`, for which the compound was classed as inactive. `COc1ccc(C(c2ccc(OC)cc2)C(Cl)(Cl)Cl)cc1`: the compound was called inactive.

Take `COP(=S)(OC)Oc1nc(Cl)c(Cl)cc1Cl`: the compound was called inactive.

Regarding `CCOP(=S)(OCC)SCn1c(=O)oc2cc(Cl)ccc21`, the call was inactive. The same measure, in the same setting: next, `C=CC1(C)OC(=O)N(c2cc(Cl)cc(Cl)c2)C1=O` (stereo not given): “inactive”; `CCCC1COC(Cn2cncn2)(c2ccc(Cl)cc2Cl)O1` (stereo not given): “inactive”; `CCCCC(CC)COC(=O)c1ccccc1C(=O)OCC(CC)CCCC` (stereo not given): “inactive”.
